Out of some 220,000 compounds screened, about 830 (0.38%) were called active. The sample holds actives, similar compounds and a random draw of the others, so the mix is not that of the screen. Values without a mark were called inactive. No rule for the calls is given here.
The compounds below were run against Regulator of G-protein signaling 16 (Homo sapiens) + Guanine nucleotide-binding protein G(o) subunit alpha (Homo sapiens) (UniProt O15492+P09471) (assay: modulators of RGS16 binding to Galphao, primary screen, biochemical, human proteins, multiplexed bead flow cytometry (AID 1441;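 also: Galphao activated by GDP with aluminum fluoride before binding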)). Settings: bead-based flow cytometry RGS16-Galphao binding, fluorescence; at 10 µM; actives lie on both sides.
Chain of Regulator of G-protein signaling 16 (Homo sapiens) + Guanine nucleotide-binding protein G(o) subunit alpha (Homo sapiens) (O15492 whole entry, looked up): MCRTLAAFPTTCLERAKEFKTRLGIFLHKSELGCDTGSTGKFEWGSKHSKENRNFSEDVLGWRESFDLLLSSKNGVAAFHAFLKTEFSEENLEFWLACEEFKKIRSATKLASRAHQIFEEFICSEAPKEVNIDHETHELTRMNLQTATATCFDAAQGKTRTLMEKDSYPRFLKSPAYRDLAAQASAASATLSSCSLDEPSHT
Chain of Regulator of G-protein signaling 16 (Homo sapiens) + Guanine nucleotide-binding protein G(o) subunit alpha (Homo sapiens) (P09471 whole entry, looked up): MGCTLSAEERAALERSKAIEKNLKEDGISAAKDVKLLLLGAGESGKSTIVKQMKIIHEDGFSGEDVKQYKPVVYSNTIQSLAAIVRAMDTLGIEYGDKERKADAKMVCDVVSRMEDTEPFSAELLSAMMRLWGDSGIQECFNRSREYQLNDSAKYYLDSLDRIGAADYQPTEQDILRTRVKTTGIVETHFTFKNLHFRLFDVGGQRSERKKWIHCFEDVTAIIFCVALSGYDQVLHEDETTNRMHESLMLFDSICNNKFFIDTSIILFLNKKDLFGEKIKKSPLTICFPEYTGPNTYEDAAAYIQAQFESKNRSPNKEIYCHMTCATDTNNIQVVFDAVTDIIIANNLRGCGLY

SMILES | binding response (% of control)
COc1ccc(-c2ccc(CNCCCN3CCOCC3)o2)cc1Cl | 98.4%
C/C(=C/C(=O)N1CCN(C)CC1)C(=O)O | 234% [activator] (active)
Cc1ccc(S(=O)(=O)c2c(N)n(C)c3nc4ccccc4nc23)cc1 | 101%
NC(=O)c1nnsc1-c1ccc(-c2snnc2C(N)=O)cc1 | 103%
Cc1ccc(OCCCn2c(=O)oc3ccccc32)cc1 | 106%
COCCCN1C(=O)C(=O)/C(=C(/O)c2ccc3c(c2)CC(C)O3)C1c1cccnc1 (centres undefined) | 68.3%
O=C(CSc1cccc[n+]1[O-])c1ccc(-c2ccccc2)cc1 | 104%
O=C(Cc1cccs1)Nc1cccc(-c2nc3ccccc3[nH]2)c1 | 97.3%
CC(Sc1nnc2c(n1)C1CCC2(C)C1(C)C)C(=O)Nc1ccccc1 (centres undefined) | 102%
COc1ccc(C2CC(c3ccccc3)Nc3ncnn32)cc1 (centres undefined) | 103%
Cc1ccc(Cl)cc1NC(=S)N(CCN(C)C)Cc1cccs1 | 99.5%
C/C=C/c1ccc(OCCCCN2CCC(C)CC2)c(OC)c1 | 95%
Cc1ccc(-n2c(Cc3cccs3)nnc2SCC(=O)OC(C)C)cc1 | 103%
C/C(=N\OCC(=O)Nc1ccc(Br)cc1)c1cccs1 | 99.8%
CC(NC(=O)C1CCC(CNc2c(N3CCOCC3)c(=O)c2=O)CC1)c1ccccc1 (centres undefined) | 99.6%
Clc1ccc(C2CC(c3cccs3)n3ncnc3N2)cc1Cl (centres undefined) | 103%
O=C(Nc1cccc(-c2nc3ccccc3[nH]2)c1)c1ccc(C(=O)Nc2cccc(-c3nc4ccccc4[nH]3)c2)cc1 | 219% [activator] (active)
Cc1ccccc1NC(=S)N(CCCN1CCOCC1)Cc1cccs1 | 181% [activator] (active)
CCCc1cc(=S)n2c([nH]c3ccccc32)c1C#N | 97.3%
COc1cc(C(=O)Nc2cc(C(F)(F)F)ccc2N2CCOCC2)ccc1O | 9.57% (active)
NC(=S)Nc1c(Cl)cccc1Cl | 98.9%
CCCn1nnnc1NC(=O)COc1ccc(Cl)cc1C | 2.27% (active)
S=c1[nH]nc(-c2cccs2)n1/N=C/c1cn(-c2ccccc2)nc1-c1ccc(Cl)cc1 | 98.8%
COc1ccc(Cl)cc1C(=O)NNC(=O)c1nc2nc(C)cc(C)n2n1 | 95.3%

SMILES | binding response (% of control)
Cc1cc(F)ccc1S(=O)(=O)Nc1ncnc2scc(-c3ccc(F)cc3)c12 | 95.8%
COc1ccc(CCNC(=O)C(=O)Nc2ccc3nc4n(c(=O)c3c2)CCCCC4)cc1OC | 105%
CCOC(=O)c1c(CC(C)C)csc1/N=C/C1=C(O)CCCC1=O | 103%
COc1ccc(S(=O)(=O)N(C)C)cc1NC(=O)CSc1ncccn1 | 101%
COc1cc(/C=C/C(=O)N2c3ccccc3Sc3ccc(C(F)(F)F)cc32)cc(OC)c1OC | 97%
CC(C)(C)NC(=O)COC(=O)c1cc(Cl)ccc1[N+](=O)[O-] | 100%
O=C(NCc1ccccc1)c1ccc(CNc2c(N3CCCC3)c(=O)c2=O)cc1 | 102%
CC(C)Oc1ccc(CCc2nnc(SCC(=O)O)n2-c2ccccc2)cc1 | 99.7%
Nc1ccc(C(=O)OCC(=O)NC2CCS(=O)(=O)C2)cc1[N+](=O)[O-] (centres undefined) | -10.3% (active)
COC(=O)c1c(C)[nH]c(C)c1-c1ccc([N+](=O)[O-])cc1 | 85.3%
COc1ccccc1C(=O)n1nc(-c2ccccc2)nc1N | 102%
CCC(C)N(C(=O)COC(=O)C1C(C(=O)OC)=C(C)NC(C)=C1C(=O)OC)C1CCS(=O)(=O)C1 (centres undefined) | 104%
CCOC(=O)C1Sc2[nH]c(=O)sc2C(c2ccc(Cl)cc2)C1C(=O)OCC (centres undefined) | -39.2% (active)
O=C(CN1CCCCCC1)N1c2ccccc2Sc2ccc(C(F)(F)F)cc21 | 81.4%
CCOc1c(Nc2cccc(Cl)c2)c(=O)c1=O | 119%
CCC(C)(C)NC(=O)C(c1cccc(OC)c1OC)N(CC(C)C)C(=O)CCC(=O)Nc1cc(C)on1 (centres undefined) | 105%
O=C(COC(=O)/C=C/c1ccc2c(c1)OCO2)NC1CCS(=O)(=O)C1 (centres undefined) | 98.5%
O=c1[nH]c2ccccc2s1 | 23% (active)
CC(C)CC(=O)Nc1cc(C(F)(F)F)ccc1N1CCOCC1 | 101%
COc1ccc(-c2nn(-c3ccccc3)cc2C(=O)Nc2nccs2)cc1OC | 24.6% (active)
CCCn1cc(SCC(N)=O)c2ccccc21 | 85.2%
Cc1noc(C)c1S(=O)(=O)Nc1cc(C(F)(F)F)ccc1N1CCOCC1 | 98%
Cc1ccc(N2C(=O)C3CC3C2=O)cc1 (centres undefined) | 101%
CCCC(=O)n1nc(-c2ccccc2)nc1N | 14.9% (active)

SMILES | binding response (% of control)
O=C(Cc1c[nH]c2ccccc12)OCCOC(=O)Cc1c[nH]c2ccccc12 | 97.3%
COc1ccc2c(c1)C(=C(C#N)C#N)C(=O)N2CCc1ccccc1 | 113%
O=C(CN1CCCCC1)N1c2ccccc2Sc2ccc(C(F)(F)F)cc21 | -6.83% (active)
COc1cc(OC)c(C(=O)N2CCCC2)cc1OC | 100%
O=C(OCc1ccc(Br)cc1)c1cccc(-c2nnc(-c3ccccc3)o2)c1 | 102%
CNC(=S)NNC(=O)c1cccn(Cc2ccccc2)c1=O | 100%
Cc1nn(-c2ccccc2)c(C)c1C(=O)OCC(=O)NC(=O)NC1CCCCC1 | 98.5%
O=C(Nc1ccc(Cl)cc1)/C(=C1\CCCN1)[N+](=O)[O-] | 97.8%
Cn1c(=O)c2c(n(Cc3ccccc3)c1=O)NC(=O)C2CC(=O)N1CCc2ccccc2C1 (centres undefined) | -1.02% (active)
CCOc1ccc(NC(=O)CSc2nc3ccccc3c(=O)n2Cc2cccs2)cc1 | -1.24% (active)
Cc1ccsc1C1C(C#N)=C(N)OC2=C1C(=O)CC(C)(C)C2 (centres undefined) | 118%
COc1ccc(CNC(=O)C2CCC(CNc3c(N4CCOCC4)c(=O)c3=O)CC2)cc1 (centres undefined) | 104%
NC(=O)c1c(Nc2nc3c(F)cccc3s2)sc2c1CCCC2 | 95%
Nc1ccc(OCC(O)C[n+]2ccc(CCS(=O)(=O)[O-])cc2)cc1 (centres undefined) | 97.6%
O=S(=O)(c1ccccc1)N1CN(Cc2ccc(F)cc2)c2nc3ccccc3nc21 | 100%
O=C(CSc1nnc(-c2cccs2)n1Cc1ccccc1)N1CCc2ccccc2C1 | 101%
Cc1ccc(N2C(=O)C(Cc3ccccc3)NC2=S)cc1 (centres undefined) | 102%
Oc1ccc(N=Nc2nccs2)c(O)c1 | -16.2% (active)
O=C(OCC(=O)N1CCN(C(=O)c2ccco2)CC1)c1ccccc1Cc1ccccc1 | 82.8%
Cc1ccc(N2C(=O)C3C(c4ccccc4)(C2=O)C3(c2ccccc2)c2ccccc2)cc1 (centres undefined) | 13.2% (active)
O=C(COc1ccccc1)N1CCc2ccccc2C1 | 102%
CCCC[C@@H]1CN=C(N)N1CCc1cc(C(F)(F)F)cc(C(F)(F)F)c1 | 100%
Cc1cc(NC(=O)COc2ccc(Cl)cc2Cl)n(CCC#N)n1 | 93.4%
Clc1ccc2nc(CSc3ccccc3)cn2c1 | 169%

SMILES | binding response (% of control)
CC(C)(C)C1CCC(=NNC(=O)c2cc(-c3ccccc3)n[nH]2)CC1 (centres undefined) | 85.9%
Cc1ccc(N(CC(O)CN2CCCC2)S(=O)(=O)c2ccccc2)cc1 (centres undefined) | 100%
COc1cc(C(=O)Nc2cc(C(F)(F)F)ccc2-n2cncn2)cc(OC)c1OC | 98.2%
COP1(=O)C[C@@H](O)[C@@H](O)[C@@H](COCc2ccccc2)O1 (some centres undefined) | 103%
Cc1ccc(SCC2=NNC(=O)C2)cc1 | 110%
CCOC(=O)C1C(c2ccc(Cl)cc2)NC(=S)NC1(O)C(F)(F)F (centres undefined) | 102%
Cc1nn(-c2ccccc2)c(=O)c2noc(C)c12 | 102%
Oc1ccc2ccccc2c1N=Nc1nccs1 | 99.9%
Cc1ccc(-n2c(SCC(=O)Nc3ccc4c(c3)OCO4)nnc2-c2ccccn2)cc1 | 96.8%
COc1ccc(C(CC(=O)N2CCN(c3ccccc3)CC2)c2c(O)cc(OC)cc2OC)cc1 (centres undefined) | 99.5%
O=C(CCNc1n[nH]c(=O)[nH]c1=O)N/N=C\c1ccc(Br)cc1 | 100%
CCOC(=O)N1CCN(C(=O)COc2ccc(Cl)cc2C)CC1 | 97.8%
COc1ccc(/C(O)=C2\C(=O)C(=O)N(Cc3ccco3)C2c2ccc(OC)cc2OC)cc1 (centres undefined) | 97.2%
CC(=O)Nc1ccc(OCCC[n+]2cccc(C(=O)[O-])c2)cc1 | 97.8%
CCc1nc(NCCO)c(C#N)c2c1CCCC2 | 92.9%
COC(C[C@H](O)CC(=O)COCc1ccccc1)OC | 110%
O=c1c(-c2ccc(Cl)cc2)[n+]([O-])c2ccccc2n1OCc1nc2ccccc2[nH]1 | 108%
NC(=O)CC(NC(=O)Cc1cccc2ccccc12)c1ccc(NCc2cc(F)ccc2F)c([N+](=O)[O-])c1 (centres undefined) | 100%
Cc1cc(C(=O)OCC(=O)Nc2nccs2)c2ccccc2n1 | 99%
CC(=O)Nc1ccc(/C=N/Nc2ccc(C(=O)c3c(C)cc4ccccn34)cc2[N+](=O)[O-])cc1 | 89.3%
CCN(CC)c1ccc(/C=N/NC(=O)c2cnccn2)c(O)c1 | 94.6%
FC(F)Oc1ccccc1C1CC(c2ccc(Br)s2)Nc2ncnn21 (centres undefined) | 215% [activator] (active)

From PubChem BioAssay AID1441 (NMMLSC, 2008)
